# Assay results from PubChem BioAssay (NCATS).
# Inconclusive results are not listed. Activity calls are given as the source filed them. Calls follow the shape of the full dose curve. Peptide text beside a SMILES is read from it.
# Assay: Cell Viability - SK-N-SH (AID 435);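 also: compound exposure lasted 40 h at 37 °C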
# Conditions: SK-N-SH neuroblastoma cell viability qHTS
# Source text: NIH Chemical Genomics Center [NCGC]
# NIH Molecular Libraries Screening Centers Network [MLSCN]
# National Institutes of Environmental Health Sciences [NIEHS]
# National Toxicology Program [NTP]
# We have developed a 1536-well cell-based assay for quantitative high throughput screening (qHTS) against a number of cell lines to determine in vitro cytotoxicity of small molecules. This particular assay uses the SK-N-SH cell line which is derived from human neuroblastoma.
# NCGC Assay Protocol Summary:
# The CellTiter-Glo luminescent cell viability assay (Promega) is a homogeneous method to measure the number of viable cells in culture. The end point readout of this assay is based on quantitation of intracellular ATP, an indicator of metabolic activity, using the luciferase reaction. Luciferase catalyzes the oxidation of beetle Luciferin to oxyluciferin and light in the presence of ATP. The luminescent signal is proportional to amount of ATP present.
# Using the CellTiter-Glo luminescent cell viability assay, the amount of cellular ATP was measured in the SK-N-SH cell line with complete culture medium following compound treatment for 40 hours. The assay was performed in opaque white Kalypsys 1536-well plates. In the screen, tamoxifen and doxorubicin were used as positive controls. Library compounds were measured for their ability to cause acute toxicity in the cell line, as reflected by a decrease in intracellular ATP levels, in a concentration-dependent manner. Data were normalized to the controls for basal activity (DMSO only) and 100% inhibition (100 uM tamoxifen). AC50 values were determined from concentration-response data modeled with the standard Hill equation.
# qHTS protocol fo CellTiter Glo SK-N-SH cellular assay
# [Step] [Parameter] [Value] [Description]
# 1. Reagent; 5 uL; 1500 SK-N-SH cells/well
# 2. Time; 5 hr; 37 °C incubation
# 4. Controls; 23 nL; Tamoxifen 0.34 uM to 100 uM & Doxorubicin 0.02 nM to 100 uM
# 5. Time; 40 hr; 37 °C incubation
# 6. Reagent; 5 uL; CellTiter Glo reagent
# 7. Time; 20 min; Room Temperature
# 8. Detection; Luminescence; Viewlux plate reader
# Keywords: cell viability, cytotoxicity, SK-N-SH cell line, luminescence, NTPHTS, NTPHTS_NCGC, NIEHS, EPA, DSSTox, MLSMR, MLSCN, NIH Roadmap, qHTS, NCGC
# Potency is read from the fitted curve at half-maximal effect.
row,SMILES,Potency
1,NS(=O)(=O)c1cc(C(=O)O)c(NCc2ccco2)cc1Cl,> 92 µM (inactive)
2,COc1c2occc2cc2ccc(=O)oc12,> 92 µM (inactive)
3,Nc1ccc(S(N)(=O)=O)cc1,> 92 µM (inactive)
4,CC(=O)Nc1ccc(O)cc1,> 92 µM (inactive)
5,CCCc1cc(=O)[nH]c(=S)[nH]1,> 92 µM (inactive)
6,COC(=O)[C@H](Cc1ccccc1)NC(=O)[C@@H](N)CC(=O)O (H-Asp-Phe-OMe),> 92 µM (inactive)
7,Cc1cc(O)c2c(c1)C(=O)c1cc(O)cc(O)c1C2=O,35 µM (active)
8,CCCCC(CC)COC(=O)C(C#N)=C(c1ccccc1)c1ccccc1 (stereo not drawn),> 92 µM (inactive)
9,CS(=O)(=O)OCCCCOS(C)(=O)=O,> 92 µM (inactive)
10,CCc1nc(N)nc(N)c1-c1ccc(Cl)cc1,25.6 µM (active)
11,CN(C)c1ccc2nc3ccc(=[N+](C)C)cc-3sc2c1,10.9 µM (active)
12,c1ccc2[nH]c(-c3cscn3)nc2c1,> 92 µM (inactive)
13,Cc1ccc(C)c(OCCCC(C)(C)C(=O)O)c1,> 92 µM (inactive)
